Reference: the supplement of paper PMC3484114
± gives the standard deviation.

Each molecule was assayed on OVCAR-3-derived ovarian cancer stem-like cells (spheroids) (assay: cell growth relative to untreated control; higher = more growth (less inhibition)). Details: 2.29 µM; 96 h.
In short: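 Viability of stem-like cells from OVCAR-3 spheroids was assessed with TOX8 resazurin fluorescence at ex 560/em 590 nm. The cells had been trypsin-dissociated, seeded at 50,000 cells/mL in stem cell medium in ultra-low attachment 96-well plates and preincubated 24 h, then treated with compounds at 2.29 uM for 96 h at 37°C, 5% CO2, in 4 replicate wells, with fluorescence read after 4 h. Results were converted to percent growth against untreated wells after blank subtraction and Grubbs outlier removal.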
`CC1(C)C(O)OC(O)C1(C)C` (centres undefined) showed a cell growth of 9.3 ± 2%.
Work on `Nc1ccn([C@@H]2C=C(CO)[C@@H](O)[C@H]2O)c(=O)n1` yielded a cell growth of 44.8 ± 5.1%.
`C[C@@H]1C[C@H]2OC(=O)[C@@]3(C)CCC[C@@](C)([C@@H]23)[C@@]1(O)CCc1ccoc1` showed a cell growth of 59.6 ± 12%.
Work on `CCCN(CCC)C(=S)Sc1nc(C)nc(N2CCN(c3nc(C)nc(SC(=S)N(CCC)CCC)c3[N+](=O)[O-])CC2)c1[N+](=O)[O-]` yielded a cell growth of 107 ± 22%.
In the case of `CC[C@@]1(O)C[C@H](O[C@H]2C[C@H](N(C)C)[C@H](O[C@H]3C[C@H](O)[C@H](O[C@H]4C[C@H](O)[C@H](O)[C@H](C)O4)[C@H](C)O3)[C@H](C)O2)c2c(cc3c(c2O)C(=O)c2c(O)ccc(O)c2C3=O)[C@H]1C(=O)OC`, the cell growth is reported as 78.9 ± 26%.
`Cc1c2ccc3ccccc3c2c[n+]2ccccc12` gave a cell growth of 88.9 ± 14%.
With `CNC(=O)c1cc(NC(=O)N(CCC#N)CCN(C(=O)N[C@@H](Cc2ccccc2)C(=O)N[C@@H](CC(C)C)C(=O)NC)c2ccccc2)ccc1OC` the cell growth was 98.9 ± 15%.
`COc1cc(C[C@H]2c3cc(OC)c(OC)cc3CCN2C)c(Oc2cc3c(cc2OC)-c2c(OC)c(OC)cc4c2[C@H](C3)N(C)CC4)cc1OC` showed a cell growth of 77.8 ± 11%.
With `N#CC1(C#N)C2C=CC(c3coc4cccc2c34)C1(C#N)C#N` (centres undefined) the cell growth was 20.9 ± 5.5%.
Work on `CC1=C(O)c2ccccc2C(=O)C1=O` yielded a cell growth of 91.9 ± 56%.
`CN(C)C[C@H]1CC[C@@H](CN(C)C)C1=O` gave a cell growth of 93.8 ± 21%.
`Cc1cc(Cl)ccc1N1C(=O)C(=O)C(c2nc3ccccc3o2)C(=O)C1=O` showed a cell growth of 134 ± 53%.
Work on `COc1ccc2oc(-c3ccncc3)cc(=O)c2c1` yielded a cell growth of 122 ± 9.1%.
Molecule `COc1ccc2c(c1[N+](=O)[O-])CC[C@@H]1[C@@H]2CC[C@]2(C)C(=O)CC[C@@H]12` has a cell growth of 152 ± 33%.
In the case of `O=C1c2ccccc2C(=O)c2sc(Nc3ccc(Cl)cc3)nc21`, the cell growth is reported as 14.5 ± 3.2%.
`COc1cc(CC(=O)c2cc3c(cc2-c2ccccc2)OCO3)cc(OC)c1OC` was tested, and the cell growth was 83.1 ± 25%.
`O=C(CCc1ccccc1)On1nnc2ccccc2c1=O` gave a cell growth of 79 ± 18%.
Molecule `COc1nc(C(Cl)(Cl)Cl)c(Cl)c(OC)c1Cl` has a cell growth of 112 ± 17%.
Work on `N[C@@H](CSC(c1ccccc1)(c1ccccc1)c1ccccc1)C(=O)O` yielded a cell growth of 34.8 ± 6.7%.
With `CN(C)CCCCN1CCc2c(n(C)c3ccccc23)C1=O` the cell growth was 101 ± 13%.
In the case of `C[n+]1c(-c2ccc(/C=C/C=N/NC(=O)c3ccc(C(=O)N/N=C/C=C/c4ccc(-c5cn6ccccc6[n+]5C)cc4)cc3)cc2)cn2ccccc21`, the cell growth is reported as 138 ± 18%.
Molecule `CC12CC(Br)(Br)C(=O)C3C1CCCC32` has a cell growth of 159 ± 19%.
In the case of `CC/C(=C(\c1ccccc1)c1ccc(OCCN(C)C)cc1)c1ccccc1`, the cell growth is reported as 115 ± 14%.
Work on `Cc1ccccc1OCC(COC(=O)Nc1ccccc1)OC(=O)Nc1ccccc1` (centres undefined) yielded a cell growth of 111 ± 16%.
`O=Nc1ccc(O)c2ncccc12` showed a cell growth of 82 ± 25%.
For `Cc1ccc(NC(=O)c2cccc([N+](=O)[O-])c2O)c([N+](=O)[O-])c1`, the cell growth was 86.3 ± 17%.
`O=NN(CCCl)C(=O)NCc1ccc[n+]([O-])c1` was tested, and the cell growth was 76.9 ± 13%.
Work on `Nc1nc(Cl)nc2c1ncn2[C@H]1C[C@H](O)[C@@H](CO)O1` yielded a cell growth of 82.7 ± 17%.
`O=c1cccccc1O` was tested, and the cell growth was 92.1 ± 38%.
`Cc1nc2c(nc1C)C(=O)c1ccccc1C2=O` gave a cell growth of 54.6 ± 6.1%.
Molecule `COCC(=O)OC1CCn2c1nc1c2C(=O)C(C)=C(NC(C)=O)C1=O` (centres undefined) has a cell growth of 76.1 ± 12%.
`Nc1ccc2c(c1)S(=O)(=O)c1cc(N)ccc1-2` showed a cell growth of 112 ± 21%.
`COc1ccccc1[S+]([O-])Nc1ccccc1` (centres undefined) gave a cell growth of 117 ± 25%.
`Nc1nc2c(ncn2[C@@H]2O[C@H](CO)[C@@H](O)[C@H]2O)c(=O)[nH]1` gave a cell growth of 107 ± 11%.
Molecule `CO[C@H](C(=O)[C@@H](O)[C@@H](C)O)[C@@H]1Cc2cc3cc(O[C@H]4C[C@@H](O[C@H]5C[C@@H](O)[C@H](O)[C@@H](C)O5)[C@H](O)[C@@H](C)O4)c(C)c(O)c3c(O)c2C(=O)[C@H]1O[C@H]1C[C@@H](O[C@H]2C[C@@H](O[C@H]3C[C@](C)(O)[C@H](O)[C@@H](C)O3)[C@@H](O)[C@@H](C)O2)[C@H](O)[C@@H](C)O1` has a cell growth of 10.8 ± 3.6%.
Molecule `Cc1c2cnccc2c(C)c2c1c1ccccc1n2CCOC(=O)c1ccccc1` has a cell growth of 127 ± 35%.
`Cc1nc(N)nc(N)c1-c1ccc(Cl)c(Cl)c1` was tested, and the cell growth was 102 ± 13%.
For `CN(C)CCCN1c2ccc3ccccc3c2Sc2cccc(Cl)c21`, the cell growth was 104 ± 19%.
`C=C1C(=O)OC2CC1C(OC(C)=O)C/C(C)=C/CC/C(C)=C\CCC2(C)O` (centres undefined) was tested, and the cell growth was 48.5 ± 5.5%.
